About 79,000 compounds went through this panel and 15% of them were active in at least one assay; those are over-represented in the sample as a whole. The source made the active and inactive calls. Cut-off read from the data, not from the text of the source: active = growth inhibition above about 70%; inactive = the rest.

One assay in a line: NCI Yeast Anticancer Drug Screen. Data for the bub3 strain (AID 167). The note with it: S. cerevisiae bub3 mutant strain, at 5.0 µM (retest, dose inferred, filed as 0.5), active compounds read high. In short, it runs like this: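 Screening used yeast with an engineered genetic alteration affecting cell cycle control. Compound-exposed cultures were compared with vehicle cultures, and reduced growth was taken as inhibition.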
`COC(=O)[C@H]1O[C@H]1c1ccncc1`: the growth inhibition was 3% (inactive).

Regarding `O=[N+]([O-])c1ccc(NSc2ccccc2)cc1`, the growth inhibition was 10% (inactive).

As for `OCCOCCO[P+]1(OCCOCCO)n2c3ccc2C(c2ccccc2)=C2C=CC(=N2)C(c2ccccc2)=c2ccc(n21)=C(c1ccccc1)C1=NC(=C3c2ccccc2)C=C1`, the growth inhibition is 100% (active).

In the case of `NCCSC1(O)C(=O)c2ccccc2-c2ccccc21` (stereo not given), the growth inhibition was 79% (active).

For the molecule `C/C=C(\C)C(=O)O[C@@H]1CC(C)(C)CC2C3=CCC4[C@]56CC[C@](O)(OC5)C(C)(C)C6CC[C@@]4(C)C3(C)CC[C@]21C(=O)O` (stereo not given in full), the growth inhibition is 70% (active).

For `CSC(=S)NN=C1CCCCC1`, the growth inhibition is 81% (active).

On to `O=C1c2ccccc2C(O)(C#Cc2ccccc2)c2cnccc21` (stereo not given), for which the growth inhibition was -11% (inactive).

For `CCCCCC(CCCCC)C(=O)O`, the growth inhibition was -5% (inactive).

Consider `CC(C)(N=Nc1ccc([N+](=O)[O-])cc1)[N+](=O)[O-]`, for which the growth inhibition was 21% (inactive).

For `CCCCCCCCCCCCCC(=O)N1CCOCC1`, the growth inhibition was 4% (inactive).

Regarding `CCOc1ccccc1-c1nc2c(s1)C(=O)c1ccccc1C2=O`, the growth inhibition was 98% (active).

Turning to `c1ccc2c(c1)C[n+]1ccc3ccccc3c1-c1c3ccccc3cc[n+]1C2`, the growth inhibition is -2% (inactive).

In the case of `Nc1cc2c(c[n+](CCCCCCCCCC[n+]3cc4c5ccccc5c(N)cc4c4ccccc43)c3ccccc23)c2ccccc12`, the growth inhibition was 58% (inactive).

On to `Cc1ccc(N=C(N)NN=C(c2ccc(Cl)cc2)c2ccc(Cl)cc2)cc1`, for which the growth inhibition was 6% (inactive).

For the molecule `O/N=C(/C[n+]1csc2ccccc21)c1ccccc1`, the growth inhibition was 12% (inactive).

As to `COc1ccc(C2Oc3c(cccc3OC)C=C2[N+](=O)[O-])cc1` (stereo not given), the growth inhibition is 45% (inactive).

For the molecule `O=C(O)c1c2c(cc3c1CC1(Cc4cc5c(cc4C1=O)CCC5)C3)CCC2` (stereo not given), the growth inhibition is 42% (inactive).

For `CSc1ncnc2ncn(C3OC(CO)C(O)C3O)c12` (stereo not given), the growth inhibition was -10% (inactive).

For `CC1SC(=S)N(c2ccc(Cl)cc2)C1=O` (stereo not given), the growth inhibition is -3% (inactive).

As to `CCOC(=O)C(C(C)=O)C1=C(Cl)C(=O)c2ccccc2C1=O` (stereo not given), the growth inhibition was 96% (active).

Turning to `CC(C)(C)c1cc(C(O)(C(F)(F)F)C(F)(F)F)c(S)c(C(O)(C(F)(F)F)C(F)(F)F)c1`, the growth inhibition is 7% (inactive).

Consider `O=[N+]([O-])C1C(c2ccccc2)CC=CC1N1CCCC1` (stereo not given), for which the growth inhibition is -3% (inactive).

In the case of `COc1ccc2nc3cc(Cl)ccc3c(NCCNc3c4ccc(Cl)cc4nc4ccc(OC)cc34)c2c1`, the growth inhibition is 16% (inactive).

As for `CCN(CC)CCNc1nc(N)c2nc(-c3ccccc3)c(-c3ccccc3)nc2n1`, the growth inhibition is -22% (inactive).

Take `CC(=O)OCC(=O)[C@@]1(O)CC[C@H]2[C@@H]3CCC4=CC(=O)C=C[C@]4(C)[C@@]3(F)[C@@H](O)C[C@@]21C`: the growth inhibition was -2% (inactive).

Regarding `O=Cc1cc(S(=O)(=O)c2ccc(O)c(C=O)c2)ccc1O`, the growth inhibition was 5% (inactive).

For the molecule `OCc1cccc2c1Oc1ccccc1S2`, the growth inhibition is 11% (inactive).

Consider `O=C(CCN1CCCC1)c1ccc(Oc2ccc(F)cc2)cc1`, for which the growth inhibition is 31% (inactive).

Turning to `Cc1ccccc1N1CCN(c2c3c(nc4ccccc24)CCCCC3)CC1`, the growth inhibition was -9% (inactive).

In the case of `CNC(Cc1ccccc1)c1ccc(OC)c2ccccc12` (stereo not given), the growth inhibition is 27% (inactive).

In the case of `CCCCN(CCCC)Cc1ccc(NC(C(=O)c2ccccc2)c2ccccc2)cc1` (stereo not given), the growth inhibition was 0% (inactive).

For the molecule `CCS(=O)(=O)/C=C(\C#Cc1ccccc1)c1ccccc1`, the growth inhibition was 11% (inactive).

Consider `CN(C)c1c([N+](=O)[O-])cc(N2C(=O)C=CC2=O)cc1[N+](=O)[O-]`, for which the growth inhibition was 47% (inactive).

Turning to `CNC(=N)c1ccc(NC(=N)c2ccc(NC(=O)c3ccc(C(=O)Nc4ccc(C(=N)Nc5ccc(C(=N)NC)cc5)cc4)cc3)cc2)cc1`, the growth inhibition was 79% (active).

Take `O=[N+]([O-])c1ccc(-c2nc3ccc(F)cc3[nH]2)o1`: the growth inhibition is 70% (active).

Regarding `CCCCCCC(=O)CC(SCCN)c1ccccc1Cl` (stereo not given), the growth inhibition was -5% (inactive).

With `O=C(CC(c1ccccc1Cl)C(C(=O)O)c1ccccc1)c1ccccc1` (stereo not given), the growth inhibition was -4% (inactive).

As to `CC([N+](=O)[O-])C1(O)C(=O)c2cccc3cccc1c23` (stereo not given), the growth inhibition was 14% (inactive).

Turning to `CC(=O)N(C1=C(Cl)C(=O)c2ccccc2C1=O)c1ccc(Cl)cc1`, the growth inhibition is 97% (active).

Consider `CCOC(=N)CCCSSc1ccc(N=[N+]=[N-])cc1`, for which the growth inhibition was -7% (inactive).

The assay is the same for the next values; noted with them: S. cerevisiae bub3 mutant strain, at 50.0 µM (retest, dose inferred, filed as 5.0), active compounds read high.
For `COC(=O)[C@H]1O[C@H]1c1ccncc1`, the growth inhibition was -2% (inactive).

Turning to `O=[N+]([O-])c1ccc(NSc2ccccc2)cc1`, the growth inhibition was 98% (active).

As to `OCCOCCO[P+]1(OCCOCCO)n2c3ccc2C(c2ccccc2)=C2C=CC(=N2)C(c2ccccc2)=c2ccc(n21)=C(c1ccccc1)C1=NC(=C3c2ccccc2)C=C1`, the growth inhibition is 99% (active).

For the molecule `NCCSC1(O)C(=O)c2ccccc2-c2ccccc21` (stereo not given), the growth inhibition is 99% (active).

Turning to `C/C=C(\C)C(=O)O[C@@H]1CC(C)(C)CC2C3=CCC4[C@]56CC[C@](O)(OC5)C(C)(C)C6CC[C@@]4(C)C3(C)CC[C@]21C(=O)O` (stereo not given in full), the growth inhibition is 96% (active).

Turning to `CSC(=S)NN=C1CCCCC1`, the growth inhibition was 97% (active).

In the case of `O=C1c2ccccc2C(O)(C#Cc2ccccc2)c2cnccc21` (stereo not given), the growth inhibition is 97% (active).

Take `CCCCCC(CCCCC)C(=O)O`: the growth inhibition is 29% (inactive).

As for `CC(C)(N=Nc1ccc([N+](=O)[O-])cc1)[N+](=O)[O-]`, the growth inhibition was 99% (active).

With `CCCCCCCCCCCCCC(=O)N1CCOCC1`, the growth inhibition is 99% (active).

Take `CCOc1ccccc1-c1nc2c(s1)C(=O)c1ccccc1C2=O`: the growth inhibition was 98% (active).

Regarding `c1ccc2c(c1)C[n+]1ccc3ccccc3c1-c1c3ccccc3cc[n+]1C2`, the growth inhibition was 4% (inactive).

On to `Nc1cc2c(c[n+](CCCCCCCCCC[n+]3cc4c5ccccc5c(N)cc4c4ccccc43)c3ccccc23)c2ccccc12`, for which the growth inhibition was 95% (active).

As to `Cc1ccc(N=C(N)NN=C(c2ccc(Cl)cc2)c2ccc(Cl)cc2)cc1`, the growth inhibition is 24% (inactive).

Regarding `O/N=C(/C[n+]1csc2ccccc21)c1ccccc1`, the growth inhibition was 76% (active).

With `COc1ccc(C2Oc3c(cccc3OC)C=C2[N+](=O)[O-])cc1` (stereo not given), the growth inhibition is 96% (active).

Take `O=C(O)c1c2c(cc3c1CC1(Cc4cc5c(cc4C1=O)CCC5)C3)CCC2` (stereo not given): the growth inhibition was 42% (inactive).

`CSc1ncnc2ncn(C3OC(CO)C(O)C3O)c12` (stereo not given): the growth inhibition is -14% (inactive).

Consider `CC1SC(=S)N(c2ccc(Cl)cc2)C1=O` (stereo not given), for which the growth inhibition is 28% (inactive).

As for `CCOC(=O)C(C(C)=O)C1=C(Cl)C(=O)c2ccccc2C1=O` (stereo not given), the growth inhibition was 100% (active).

On to `CC(C)(C)c1cc(C(O)(C(F)(F)F)C(F)(F)F)c(S)c(C(O)(C(F)(F)F)C(F)(F)F)c1`, for which the growth inhibition is 97% (active).

Turning to `O=[N+]([O-])C1C(c2ccccc2)CC=CC1N1CCCC1` (stereo not given), the growth inhibition was 95% (active).

Consider `COc1ccc2nc3cc(Cl)ccc3c(NCCNc3c4ccc(Cl)cc4nc4ccc(OC)cc34)c2c1`, for which the growth inhibition is 97% (active).

As to `CCN(CC)CCNc1nc(N)c2nc(-c3ccccc3)c(-c3ccccc3)nc2n1`, the growth inhibition was 36% (inactive).

With `CC(=O)OCC(=O)[C@@]1(O)CC[C@H]2[C@@H]3CCC4=CC(=O)C=C[C@]4(C)[C@@]3(F)[C@@H](O)C[C@@]21C`, the growth inhibition is 51% (inactive).

`O=Cc1cc(S(=O)(=O)c2ccc(O)c(C=O)c2)ccc1O`: the growth inhibition was 11% (inactive).

For `OCc1cccc2c1Oc1ccccc1S2`, the growth inhibition is 73% (active).

Consider `O=C(CCN1CCCC1)c1ccc(Oc2ccc(F)cc2)cc1`, for which the growth inhibition is 72% (active).

As for `Cc1ccccc1N1CCN(c2c3c(nc4ccccc24)CCCCC3)CC1`, the growth inhibition is 95% (active).

Take `CNC(Cc1ccccc1)c1ccc(OC)c2ccccc12` (stereo not given): the growth inhibition is 25% (inactive).

On to `CCCCN(CCCC)Cc1ccc(NC(C(=O)c2ccccc2)c2ccccc2)cc1` (stereo not given), for which the growth inhibition was 52% (inactive).

Consider `CCS(=O)(=O)/C=C(\C#Cc1ccccc1)c1ccccc1`, for which the growth inhibition was 99% (active).

As to `CN(C)c1c([N+](=O)[O-])cc(N2C(=O)C=CC2=O)cc1[N+](=O)[O-]`, the growth inhibition was 96% (active).

On to `CNC(=N)c1ccc(NC(=N)c2ccc(NC(=O)c3ccc(C(=O)Nc4ccc(C(=N)Nc5ccc(C(=N)NC)cc5)cc4)cc3)cc2)cc1`, for which the growth inhibition is 74% (active).

For `O=[N+]([O-])c1ccc(-c2nc3ccc(F)cc3[nH]2)o1`, the growth inhibition is 100% (active).

With `CCCCCCC(=O)CC(SCCN)c1ccccc1Cl` (stereo not given), the growth inhibition was 99% (active).

As for `O=C(CC(c1ccccc1Cl)C(C(=O)O)c1ccccc1)c1ccccc1` (stereo not given), the growth inhibition was 67% (inactive).

In the case of `CC([N+](=O)[O-])C1(O)C(=O)c2cccc3cccc1c23` (stereo not given), the growth inhibition was 91% (active).

Consider `CC(=O)N(C1=C(Cl)C(=O)c2ccccc2C1=O)c1ccc(Cl)cc1`, for which the growth inhibition is 99% (active).

With `CCOC(=N)CCCSSc1ccc(N=[N+]=[N-])cc1`, the growth inhibition is 99% (active).

The values above are taken from PubChem BioAssay (NCI).
